Measurements taken from ChEMBL document CHEMBL1157539, “Thousands of chemical starting points for antimalarial lead identification” (Nature, 2010).

system: HepG2; assay: GSK_TCMDC: Percent inhibition of human HepG2 cell line. Test compounds present at 10uM.; assay type: functional

| SMILES | Inhibition [%] |
| --- | --- |
| Nc1cc(/C=C/c2ccc([N+](=O)[O-])o2)nc2ccccc12 | 100 |
| Oc1cccc(-c2nc(-c3cccc(I)c3)c(-c3ccc(-c4nc(-c5cccc(O)c5)[nH]c4-c4cccc(I)c4)cc3)[nH]2)c1 | 0 |
| Cc1ccc(NC(=O)Nc2ccccc2)cc1-c1ccc(C(=O)Nc2ccncc2)cc1 | 67 |
| O=C(Nc1cccc(-c2nn3ccccc3c2-c2ccnc(Nc3ccccc3)n2)c1)c1c(F)cccc1F | 69 |
| CCCC(=O)c1cnc2c(Oc3cc(Cl)ncn3)cccc2c1Nc1ccccc1C | 6 |
| O=C(c1ccc([N+](=O)[O-])o1)N1CCN(c2ccccc2)CC1 | 44 |
| Fc1cccc(COc2ccc(-n3ccc4c(NCCCn5ccnc5)ncnc43)cc2Cl)n1 | 14 |
| Br.COc1ccc(OCCCON2C(=N)N=C(N)NC2(C)C)cc1 | 55 |
| COc1ccc(N2CCN(CCCCNC(=O)c3ccc(NC(=O)c4ccc(Cl)cc4)cc3)CC2)c(OC)c1.Cl | 25 |
| O=C(N[C@@H](Cc1ccccc1)C(=O)NC1CCCCC1)c1ccc(O)c(-c2ccc(Cl)c(Cl)c2)c1 | 0 |
| COc1ccc(CNCc2ccc(-c3cccc(-c4nc5cc(F)ccc5[nH]4)c3)cc2)cc1.O=C(O)C(F)(F)F | 33 |
| O=C(Nc1cc(Cl)ccc1O)c1cc(-c2ccccc2O)no1 | 0 |
| Cc1ccccc1OCC(O)CNC1CCC(NCC(O)COc2ccccc2C)CC1 (centres undefined) | 96 |
| CCCN(Cc1nnc(-c2ccco2)o1)C(=O)C1CCN(c2ncc(C(F)(F)F)cc2Cl)CC1 | 19 |
